Unmarked numbers belong to inactive results.
system: gramicidin D channels in DC22:1PC lipid vesicles (bilayer-modifying potency); assay: initial Tl+ fluorescence quench rate relative to no-drug control (NormRate, gramicidin monomer-dimer shift) (ratio (fold of control)); higher = stronger bilayer-modifying effect (equilibrium shifted toward conducting dimers), active = 1.5 or more; settings: 10 µM; lipid concentration 50 µM; temperature: 25 °C
Description: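 Stopped-flow fluorescence quench assay: ANTS-loaded DC22:1PC large unilamellar vesicles doped with gramicidin D (1:2000), 50 µM lipid, equilibrated 10 min with 10 µM drug (0.1% DMSO), mixed with Tl+ quench buffer at 25°C. Initial quench rate (Tl+ influx) was fitted with a modified stretched exponential and normalised to the no-drug control rate (NormRate); duplicates from two independent LUV preparations (triplicates for 7 drugs).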

Row | Compound | initial Tl+ fluorescence quench rate
1 | Cc1cnc(N2CCN[C@@H](Cc3ccccc3)C2)nc1Oc1ccc(-n2ccnc2)cc1 | 1.72 (active)
2 | Nc1cccnc1Nc1ccc(Cl)cc1 | 1.05
3 | CCOc1ccc(-c2nc(NC(=O)CS(=O)(=O)c3ccccc3)sc2C)cc1 | 3.58 (active)
4 | Cc1nc(-c2ccccn2)nc(N2CC[C@@H](Cc3ccccc3)C2)c1Cl | 3.57 (active)
5 | COc1ccc(-c2cc(NC(=O)c3ccc(F)cc3Cl)ccc2OC)cc1 | 2.04 (active)
6 | Cc1ccc2c(c1C)NC(=O)[C@@]21NN=C(c2ccccc2)S1 | 1.38
7 | c1ccc(Oc2ccc(-c3cc(CN4CCOCC4)[nH]n3)cc2)cc1 | 1.7 (active)
8 | Cc1ncc(-c2ccnc(Nc3ccc(S(C)(=O)=O)cc3)n2)n1C(C)C | 1.03
9 | CC[P](CC)(CC)=[Au][S][C@H]1O[C@@H](COC(C)=O)[C@H](OC(C)=O)[C@@H](OC(C)=O)[C@@H]1OC(C)=O | 1.07
10 | CC(C)NCC(=O)Nc1cccc(C(=O)Nc2cccc(C(F)(F)F)c2)c1 | 1.37
11 | [H]/N=C(/N)Nc1ccc(-c2ccc(-c3ccc(N=C(N)N)c(Cl)c3)o2)cc1Cl | 1.59 (active)
12 | Cc1ccc(-c2cc(C(=O)Nc3cccnc3)c3cc(Br)ccc3n2)cc1 | 2.5 (active)
13 | CN1CCN(c2nccc3[nH]c(-c4cccc(F)c4)cc23)CC1 | 1.1
14 | CNc1snc(C)c1C(=O)NCCOc1ccc(OC)cc1 | 1.06
15 | CCc1ccc([C@@H]2C[C@H](C(F)(F)F)n3ncc(C(=O)NCc4ccc(OC)cc4)c3N2)cc1 | 4.55 (active)
16 | CCc1c(C)nc(-n2nc(C)cc2NC(=O)c2ccccc2SC)[nH]c1=O | 1.2
17 | CN(C(=O)c1cc2c(-c3cncnc3)cccc2[nH]1)c1ccccc1 | 1.12
18 | CCCCc1ccc(C(=O)Nc2nccc3ccccc23)nc1 | 1.33
19 | Cc1ccccc1C(=O)N1N=C(Nc2ccccc2)SC1(C)C | 2.12 (active)

Row | Compound | initial Tl+ fluorescence quench rate
20 | Cc1cc(O)nc(-n2nc(C)cc2C)n1 | 1.04
21 | c1ccc(Oc2ccc(-c3cc(N4CCOCC4)[nH]n3)cc2)cc1 | 2.4 (active)
22 | Cc1cccc(-c2nc(Nc3ccncn3)c3sccc3n2)n1 | 1.81 (active)
23 | Cc1cccc(NC(=O)c2cc(S(=O)(=O)N(C)c3ccc(F)cc3)ccc2Cl)n1 | 1.5 (active)
24 | O[C@@H](c1cc(C(F)(F)F)nc2c(C(F)(F)F)cccc12)[C@H]1CCCCN1 | 2.24 (active)
25 | COc1cccc(CC(=O)N2CCC(n3c(C)nc4ccc(F)cc43)CC2)c1 | 1.15
26 | COc1cccc(-n2nnnc2S(=O)(=O)Cc2ccccc2)c1 | 1.07
27 | CC(C)(C)[C@H]1CC[C@H](CC2=C(O)C(=O)c3ccccc3C2=O)CC1 | 1.31
28 | COc1ccc(N(CCc2cccc(C)n2)C(=O)C2CCCCC2)cc1 | 1.41
29 | Cc1noc(C)c1C(=O)N1CCC[C@@H](c2[nH]c3c(C)cccc3c2-c2ccncc2)C1 | 1.73 (active)
30 | CN1CCN(S(=O)(=O)c2ccc(-c3ccc4c(Nc5ccc6nn[nH]c6c5)ccnc4c3)cc2)CC1 | 1.28
31 | O=C(Nc1nnc(-c2ccc(Cl)s2)o1)c1ccc(Cl)s1 | 1.27
32 | Cc1cc(C)n(-c2ccc(NC(=O)C3CCN(Cc4cnc(C)s4)CC3)cc2)n1 | 1.01
33 | Cc1cnc(CCNC(=O)c2cc(-c3ccc(Cl)cc3)cs2)[nH]1 | 1.34
34 | CS(=O)(=O)c1cccc(-c2cnc3[nH]cc(-c4ccc(CCC(=O)O)cc4)c3c2)c1 | 1.09
35 | COc1cccc(-n2nnnc2S(C)(=O)=O)c1 | 1.06
36 | Cc1[nH]c2ccccc2c1[C@@H](c1cccs1)N1CCN(C)CC1 | 1.44
37 | CC(C)(C)OC(=O)N1CCN(c2cc(-c3ccc(Oc4ccccc4)cc3)n[nH]2)CC1 | 3.47 (active)
